Compounds without any hit were thinned out: in the full panel of roughly 83,000, 20% have a hit.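 48-hour exposure, single concentration, 96-well plates; percent growth endpoint where 0 means no net growth. Active: below 10.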 The source made the active and inactive calls.
Legend:
Test in all cases: NCI-60 one-dose screen, 48 h (100 = growth as untreated, 0 = no growth, -100 = all killed)
SR leukemia = settings: 10 µM unless noted
RPMI-8226 leukemia = settings: 10 µM unless noted
OVCAR-8 ovarian = settings: 10 µM unless noted
OVCAR-5 ovarian = settings: 10 µM unless noted
OVCAR-4 ovarian = settings: 10 µM unless noted
SK-OV-3 ovarian = settings: 10 µM unless noted
IGROV1 ovarian = settings: 10 µM unless noted
OVCAR-3 ovarian = settings: 10 µM unless noted
HS 578T breast = settings: 10 µM
T-47D breast = settings: 10 µM unless noted
BT-549 breast = settings: 10 µM unless noted
MDA-MB-435 melanoma = settings: 10 µM unless noted
SW-620 colon = settings: 10 µM unless noted
MCF7 breast = settings: 10 µM unless noted
HCT-116 colon = settings: 10 µM unless noted
KM12 colon = settings: 10 µM unless noted
HCC-2998 colon = settings: 10 µM unless noted
NCI/ADR-RES ovarian = settings: 10 µM unless noted

Measured: growth

COc1cc(C2CC(c3cccc(Nc4ccnc5cc(Cl)ccc45)c3)=NN2c2ccc(Cl)cc2)cc(OC)c1OC (stereo not given)
active: MDA-MB-435 melanoma 8.15%
inactive: SR leukemia 55.9% | RPMI-8226 leukemia 47.8% | OVCAR-8 ovarian 55.2% | OVCAR-5 ovarian 80.2% | OVCAR-4 ovarian 115% | SK-OV-3 ovarian 92.2% | IGROV1 ovarian 39.7% | OVCAR-3 ovarian 83.3% | HS 578T breast 64.8% | T-47D breast 30.8% | BT-549 breast 81.7% | SW-620 colon 37.3% | MCF7 breast 54.8% | HCT-116 colon 53% | KM12 colon 33.9%

COc1ccc(C2CC(c3cccc(Nc4ccnc5cc(Cl)ccc45)c3)=NN2c2ccc(Cl)cc2)cc1 (stereo not given)
active: HCC-2998 colon 7.59%
inactive: SR leukemia 69.7% | RPMI-8226 leukemia 42.6% | OVCAR-8 ovarian 56.6% | OVCAR-5 ovarian 84.4% | OVCAR-4 ovarian 95.9% | SK-OV-3 ovarian 94.7% | IGROV1 ovarian 99.1% | OVCAR-3 ovarian 74.2% | HS 578T breast 90.5% | T-47D breast 40.6% | BT-549 breast 56.7% | MDA-MB-435 melanoma 30.6% | SW-620 colon 30.7% | MCF7 breast 65% | HCT-116 colon 66.3% | KM12 colon 22.2%

COc1cc(C2Nc3ccccc3S2)cc(CN2CCOCC2)c1O (stereo not given)
active: MDA-MB-435 melanoma 0.594%
inactive: SR leukemia 49% | RPMI-8226 leukemia 81.1% | OVCAR-8 ovarian 88.9% | OVCAR-5 ovarian 122% | OVCAR-4 ovarian 87.5% | SK-OV-3 ovarian 83.3% | IGROV1 ovarian 39% | OVCAR-3 ovarian 52% | HS 578T breast 72.2% | NCI/ADR-RES ovarian 34.2% | BT-549 breast 84.9% | SW-620 colon 50.7% | MCF7 breast 50.6% | HCT-116 colon 53.2% | HCC-2998 colon 86.4% | KM12 colon 55.4%

CNCCCNc1ccnc2cc(Cl)ccc12
active: SR leukemia 3.67% | RPMI-8226 leukemia -12.3% | OVCAR-8 ovarian 1.62% | OVCAR-4 ovarian -21.3% | SK-OV-3 ovarian 5.19% | IGROV1 ovarian -21.7% | OVCAR-3 ovarian -31.2% | HS 578T breast -3.8% | T-47D breast -5.41% | BT-549 breast -10.3% | MDA-MB-435 melanoma -98% | SW-620 colon -23.3% | MCF7 breast 2.35% | HCT-116 colon 3.6% | HCC-2998 colon -78.6% | KM12 colon 0.517%
inactive: OVCAR-5 ovarian 13.1%

CSC1=NC(=Nc2c(C)cccc2C)C2(CCC(C(C)(C)C)CC2)N1c1ccc(Cl)cc1 (stereo not given)
inactive: SR leukemia 26% | RPMI-8226 leukemia 51.5% | OVCAR-8 ovarian 31.6% | OVCAR-5 ovarian 72.1% | OVCAR-4 ovarian 60% | SK-OV-3 ovarian 57.6% | IGROV1 ovarian 55.4% | OVCAR-3 ovarian 55.3% | HS 578T breast 65.9% | T-47D breast 89.9% | BT-549 breast 81.4% | MDA-MB-435 melanoma 36.5% | SW-620 colon 28.6% | MCF7 breast 43% | HCT-116 colon 22.4% | HCC-2998 colon 44.3% | KM12 colon 39.9%

COc1ccc([C@@H]2[C@@H](Oc3ccccc3)C(=O)N2c2cc(OC)c(OC)c(OC)c2)cc1F
inactive: OVCAR-5 ovarian 19.8% | OVCAR-4 ovarian 39% | SK-OV-3 ovarian 16.6% | IGROV1 ovarian 18.5% | HS 578T breast 26% | NCI/ADR-RES ovarian 12.2% | SW-620 colon 26.2% | HCC-2998 colon 12.9% | KM12 colon 11.7%
active: SR leukemia 5.09% | RPMI-8226 leukemia 3.15% | OVCAR-8 ovarian 6.55% | OVCAR-3 ovarian 1.08% | BT-549 breast 1.45% | MDA-MB-435 melanoma -27.5% | HCT-116 colon 2.37%

CC(C)N=C1CCCC1C(=S)SSC(=S)C1CCCC1=NC(C)C (stereo not given)
inactive: SR leukemia 47.7% | RPMI-8226 leukemia 59.5% | OVCAR-8 ovarian 61.7% | OVCAR-5 ovarian 93.9% | OVCAR-4 ovarian 53.8% | SK-OV-3 ovarian 110% | IGROV1 ovarian 52.8% | OVCAR-3 ovarian 44.8% | HS 578T breast 75.9% | T-47D breast 47% | BT-549 breast 82.2% | MDA-MB-435 melanoma 61.7% | SW-620 colon 74.9% | MCF7 breast 56.9% | HCT-116 colon 51.4% | HCC-2998 colon 116% | KM12 colon 101%

CC(=O)c1c(O)c(C)c(O)c2c1OC1=CC(=O)/C(=C(/C)N)C(=O)C12C (stereo not given)
inactive: SR leukemia 69% | RPMI-8226 leukemia 68.6% | OVCAR-8 ovarian 81.8% | OVCAR-5 ovarian 98.5% | OVCAR-4 ovarian 88.1% | SK-OV-3 ovarian 101% | IGROV1 ovarian 89.1% | OVCAR-3 ovarian 103% | HS 578T breast 91.5% | T-47D breast 74.9% | BT-549 breast 89.3% | MDA-MB-435 melanoma 103% | SW-620 colon 99.4% | MCF7 breast 85.4% | HCT-116 colon 63.4% | HCC-2998 colon 103% | KM12 colon 88%

O=C(NNC(=S)Nc1ccccc1)c1ccc(Nc2ncnc3c2cnn3-c2cccc(Br)c2)cc1
inactive: SR leukemia 115% | RPMI-8226 leukemia 110% | OVCAR-8 ovarian 110% | OVCAR-5 ovarian 105% | OVCAR-4 ovarian 106% | SK-OV-3 ovarian 101% | IGROV1 ovarian 107% | OVCAR-3 ovarian 107% | HS 578T breast 105% | NCI/ADR-RES ovarian 105% | BT-549 breast 104% | MDA-MB-435 melanoma 105% | SW-620 colon 104% | HCT-116 colon 98.9% | HCC-2998 colon 104% | KM12 colon 107%

COc1cc(C2CC(c3cccc(Nc4ccnc5cc(Cl)ccc45)c3)=NN2c2ccccc2)cc(OC)c1OC (stereo not given)
inactive: SR leukemia 52.7% | RPMI-8226 leukemia 53.1% | OVCAR-8 ovarian 69.6% | OVCAR-5 ovarian 99.8% | OVCAR-4 ovarian 124% | SK-OV-3 ovarian 101% | IGROV1 ovarian 76.4% | OVCAR-3 ovarian 90.6% | HS 578T breast 63.6% | T-47D breast 42.9% | BT-549 breast 88.6% | MDA-MB-435 melanoma 24.4% | SW-620 colon 37.8% | MCF7 breast 60.6% | HCT-116 colon 64.8% | HCC-2998 colon 91.8% | KM12 colon 40.7%

C/C=C(\C)C(C(=O)NC1CCCCC1)N(C(=O)C1CCc2cc(F)ccc2O1)c1ccc([N+](=O)[O-])cc1 (stereo not given)
inactive: SR leukemia 101% | RPMI-8226 leukemia 79.1% | OVCAR-8 ovarian 88.4% | OVCAR-5 ovarian 93.4% | OVCAR-4 ovarian 79% | SK-OV-3 ovarian 90.5% | IGROV1 ovarian 85.8% | OVCAR-3 ovarian 89.4% | HS 578T breast 80.2% | NCI/ADR-RES ovarian 85.7% | BT-549 breast 90.1% | MDA-MB-435 melanoma 87.7% | SW-620 colon 94.9% | MCF7 breast 77% | HCT-116 colon 60.3% | HCC-2998 colon 98.4% | KM12 colon 95.8%

Cc1cc(C)c2c(NC(=O)Nc3ccc(Cl)c(Cl)c3)n[nH]c2n1
inactive: SR leukemia 96.6% | RPMI-8226 leukemia 100% | OVCAR-8 ovarian 110% | OVCAR-5 ovarian 101% | OVCAR-4 ovarian 93.2% | SK-OV-3 ovarian 100% | IGROV1 ovarian 111% | OVCAR-3 ovarian 113% | HS 578T breast 114% | NCI/ADR-RES ovarian 102% | MDA-MB-435 melanoma 92.8% | SW-620 colon 112% | MCF7 breast 82.6% | HCT-116 colon 108% | HCC-2998 colon 115% | KM12 colon 104%

C[C@@H](C[C@H](CC1CC1)c1ccccc1)c1ccc2ccccc2c1
inactive: SR leukemia 106% | RPMI-8226 leukemia 98.8% | OVCAR-8 ovarian 106% | OVCAR-5 ovarian 107% | OVCAR-4 ovarian 96.1% | SK-OV-3 ovarian 117% | IGROV1 ovarian 101% | OVCAR-3 ovarian 113% | HS 578T breast 108% | NCI/ADR-RES ovarian 105% | BT-549 breast 106% | MDA-MB-435 melanoma 102% | SW-620 colon 93.6% | MCF7 breast 108% | HCT-116 colon 98.6% | HCC-2998 colon 101% | KM12 colon 103%

FC(F)(F)C1=NNC(c2ccc3ccccc3c2)=NN1
inactive: SR leukemia 95% | RPMI-8226 leukemia 94% | OVCAR-8 ovarian 97.4% | OVCAR-5 ovarian 96.9% | OVCAR-4 ovarian 96.2% | SK-OV-3 ovarian 104% | IGROV1 ovarian 103% | OVCAR-3 ovarian 101% | HS 578T breast 95.9% | T-47D breast 96.7% | BT-549 breast 107% | MDA-MB-435 melanoma 102% | SW-620 colon 97.9% | MCF7 breast 88.7% | HCT-116 colon 100% | HCC-2998 colon 118% | KM12 colon 93.7%

C#CC[C@@H]1C[C@]2(C)[C@H]3CC[C@@H]4[C@H]5C(C(=C)C)CC[C@]5(C(=O)NCCCCN)CC[C@@]4(C)[C@]3(C)CC[C@H]2C(C)(C)[C@H]1OC(C)=O (stereo not given in full)
active: SR leukemia -7.19% | RPMI-8226 leukemia -39.1% | OVCAR-8 ovarian -47.5% | OVCAR-5 ovarian -87.3% | OVCAR-4 ovarian -61.8% | IGROV1 ovarian -59% | OVCAR-3 ovarian -87.3% | HS 578T breast -26.2% | NCI/ADR-RES ovarian -53.4% | MDA-MB-435 melanoma -92.2% | SW-620 colon -66.8% | MCF7 breast -71.6% | HCT-116 colon -85.7% | HCC-2998 colon -11.1% | KM12 colon -66.8%
inactive: SK-OV-3 ovarian 111% | BT-549 breast 41.2%

CCOC(=O)Nc1ccc2nc(-c3cscn3)[nH]c2c1
inactive: SR leukemia 23.3% | RPMI-8226 leukemia 43.1% | OVCAR-8 ovarian 57.8% | OVCAR-5 ovarian 85.9% | OVCAR-4 ovarian 89.7% | SK-OV-3 ovarian 56.5% | IGROV1 ovarian 42.6% | OVCAR-3 ovarian 22.8% | HS 578T breast 64.7% | T-47D breast 44.5% | BT-549 breast 48.6% | SW-620 colon 19.8% | MCF7 breast 34% | HCT-116 colon 21.6% | HCC-2998 colon 65.7% | KM12 colon 34.3%
active: MDA-MB-435 melanoma -40.5%

COc1cc(C2CC(c3ccc(Nc4ccnc5cc(Cl)ccc45)cc3)=NN2c2ccccc2)cc(OC)c1OC (stereo not given)
inactive: SR leukemia 24.8% | RPMI-8226 leukemia 49.7% | OVCAR-8 ovarian 81.2% | OVCAR-5 ovarian 86.4% | OVCAR-4 ovarian 123% | SK-OV-3 ovarian 90.3% | IGROV1 ovarian 106% | OVCAR-3 ovarian 86.7% | HS 578T breast 72.4% | T-47D breast 67.7% | BT-549 breast 82.3% | SW-620 colon 50.2% | MCF7 breast 48% | HCT-116 colon 54.9% | HCC-2998 colon 67.7% | KM12 colon 47.9%
active: MDA-MB-435 melanoma 6.36%
